# Compound activity (PubChem BioAssay)
# The list is not random: actives were taken first. Their share in the collection is about 2.3%.
# PGC1a acetyl inh = lowers PGC1a acetylation signal in U2OS cells. AlphaScreen anti-acetyl-lysine; with virally co-expressed GCN5 acetyltransferase. inhibition, % at 15.6 µM. hit rate 0.17% among 350,000. AID 651687;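 active = every replicate shows inhibition of at least 40%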;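 note: 0% = neutral control wells and 100% = positive control wells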
# F508del corr = CFTR F508del correction in bronchial cells. CFBE cells, YFP halide quenching; stimulated with forskolin plus potentiator P3; % fluorescence drop versus neutral controls. activity (quench increase), % at 7.58 µM. hit rate 0.36% among 350,000;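 active = mean added fluorescence quench of at least 8% versus neutral control, with both replicates also reaching 8%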;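 note: cells transiently co-express mutant CFTR-F508del with the halide-sensitive YFP; corrector assay measuring rescue of mutant channel to the surface after 24 h compound exposure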
# PAX8 inh HTS = inhibitors of PAX8 transcriptional activity in RMG-I cells. RMG-I TPO-luciferase reporter, SteadyGlo, 24 h. inhibition, % at 12.6 µM. hit rate 1.2% among 360,000. AID 652154;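 active = mean replicate inhibition at least 60% with every replicate also reaching 60%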;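 note: luciferase light reporting Pax8 driven TPO promoter activity; plate controls were median of neutral control wells for no effect and mitoxantrone controls for full effect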
# Env fusion inh = blocks HIV Env-driven cell-cell fusion | inhibition, % at 12.3 µM | hit rate 1.1% among 360,000 | HeLa-JRFL Env/CEM21 cell fusion, luciferase;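 active = mean replicate inhibition score of at least 50 and every replicate individually at or above 50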;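 note: 0% = plate neutral controls and 100% = maraviroc near 300 nM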
# EWS-Fli inh = EWS/Fli transcriptional activity inhibition; A673 NR0B1-luciferase reporter, viability-normalised; hit rate 0.67% among 350,000; AID 651661; inhibition, % at 12.6 µM;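 active = mean inhibition of at least 50% after viability correction, with every replicate also passing that limit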;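 note: firefly luciferase signal divided by Alamar Blue viability fluorescence both relative to DMSO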
# DNA binder FP = DNA binding small molecules | AC35, µM (series often up to 68 µM), inactives show top-dose activity change, negative = DNA binding | salmon sperm DNA acridine orange fluorescence polarization | shares compounds with EWS-Fli inh | hit rate 2% among 640;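 active = fitted curve reaches a 35% signal fall AC35 below twice the sample's top valid tested dose, actives reach about 48 µM in these data; inactive = the rest, including activity in the rising direction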;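 note: lower polarization ratio signals compound binding to DNA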
# COX5a expr inh = C2C12 myotube COX5a expression inhibition; shares compounds with PGC1a acetyl inh; C2C12 myotubes PGC-1a adenovirus, COX5a qPCR; maximal activity, %; 45 tested, under 10 active; AID 743461;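 active = fitted dose curve reaching 40% activity at or below the highest valid dose tested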
# AID743468 = change in PGC-1a target gene PDK4 expression, dose response, C2C12 myotubes, RT-qPCR, cherry-pick; shares compounds with PGC1a acetyl inh; PGC-1a adenovirus, PDK4 mRNA qPCR; PDK4 expression increase, % at 19.5 µM; 45 tested, under 10 active;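 active = fitted curve reaching a 40% PDK4 expression rise at or below the top valid tested dose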
# Starred values were filed as active, the others as inactive; nt = no result shown.
SMILES,PGC1a acetyl inh,F508del corr,PAX8 inh HTS,Env fusion inh,EWS-Fli inh,others
COc1ccc(C#Cc2ccc([C@@H]3[C@H]4CN(C(=O)Cc5ccncc5)CCCCN4[C@H]3CO)cc2)cc1,6,1,0,nt,nt,
O=C(Cc1cccnc1)N1CCCCN2[C@H](CO)[C@@H](c3ccc(C#CC4CCCC4)cc3)[C@H]2C1,12,-1,1,nt,0,
COC(=O)[C@@H]1[C@@H](CO)[C@@H]2Cn3c(ccc(-c4cccc(F)c4)c3=O)[C@H]1N2C(=O)CC1CC1,nt,nt,nt,nt,-3,
COc1ccc(C#Cc2ccc([C@H]3[C@H]4CN(C(=O)Cc5ccncc5)CCCCN4[C@H]3CO)cc2)cc1,5,5,43,nt,nt,
CCn1nc(/C=C/c2ccccc2)nc2c(=O)n(C)c(=O)nc1-2,69*,-4,94*,27,28,COX5a expr inh=-56;AID743468=-55
CC1OC(OC2CC(O)C3(CO)C4C(O)CC5(C)C(C6=CC(=O)OC6)CCC5(O)C4CCC3(O)C2)C(O)C(O)C1O (stereo unspecified),81*,15*,nt,nt,68*,DNA binder FP=5%
